Screens (PubChem)
In the library only some 19% were active in any assay of this set; here they are far more common.
TDP1 block = blocks human tyrosyl-DNA phosphodiesterase 1; Q9NUW8; recombinant TDP1, AlphaScreen DNA substrate cleavage; Potency, µM (series often up to 130 µM), without a hit: top-dose activity change, negative = inhibition, usual class: inhibitors; actives 0.28% (n = 350,000); AID 485290; note: potency is the fitted concentration of half-maximal effect; % is set by controls: 0 for no effect and ±100 for the full control effect; nearly all actives have a fitted effect of over 40% in size
Target sequence (Q9NUW8 whole entry, looked up): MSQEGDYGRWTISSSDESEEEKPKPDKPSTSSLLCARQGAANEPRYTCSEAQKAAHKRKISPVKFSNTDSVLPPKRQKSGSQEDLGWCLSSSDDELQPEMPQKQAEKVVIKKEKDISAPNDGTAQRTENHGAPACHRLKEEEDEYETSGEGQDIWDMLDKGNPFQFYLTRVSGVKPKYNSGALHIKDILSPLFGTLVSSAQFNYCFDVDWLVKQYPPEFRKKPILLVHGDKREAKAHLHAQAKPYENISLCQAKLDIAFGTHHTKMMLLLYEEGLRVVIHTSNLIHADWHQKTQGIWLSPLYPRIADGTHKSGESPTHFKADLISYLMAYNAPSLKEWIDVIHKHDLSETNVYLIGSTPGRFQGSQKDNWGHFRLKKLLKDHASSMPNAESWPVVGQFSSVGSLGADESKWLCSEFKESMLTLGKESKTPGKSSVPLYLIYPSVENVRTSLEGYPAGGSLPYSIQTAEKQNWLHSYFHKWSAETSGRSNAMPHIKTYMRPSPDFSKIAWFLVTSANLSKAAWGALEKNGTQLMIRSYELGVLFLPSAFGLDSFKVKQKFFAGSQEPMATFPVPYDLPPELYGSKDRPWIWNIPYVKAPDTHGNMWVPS
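Tdp1 1 nM final; 15 min RT w/ cpd; substrate 15 nM, 5 min; beads 10 ug/ml, 10 min; AlphaScreen read. Neg ctrl: no enzyme.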
HepG2 tox = counter-screen for TGF-b inhibitors: cytotoxicity in HepG2 cells; HepG2 CAGA-GFP viability, ATP luminescence, 18 h; Potency, µM (top dose mostly 46.1 µM), for the others: at the highest dose activity change, negative = cytotoxicity, most hits filed as cytotoxic; actives 0.76% (n = 410,000); note: potency is the fitted concentration of half-maximal effect
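HepG2 CAGA-GFP cells (1000/well, DMEM with 1% FBS) received compound, then TGF-beta at 500 pg/mL final, and were incubated 18 hours at 37 degrees C. Viability was read by CellTiter-Glo luminescence. Media-only wells were set as complete cell-killing and DMSO as no toxicity.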
DT40 TDP1 CPT = growth inhibition of DT40 Tdp1-/-;hTDP1 cells with camptothecin (screen for TDP1 inhibitors). Potency, µM (series often up to 46.2 µM), for the others: top-dose activity change, negative = growth inhibition, most hits filed as inhibitors. actives 12% (n = 420,000). AID 686979. chicken DT40 Tdp1-/-;hTDP1 cells + 20 nM CPT, ATP luminescence, 48 h; note: potency is the fitted concentration of half-maximal effect; % is set by controls: 0 for no effect and ±100 for the full control effect; nearly all actives have a fitted effect of over 55% in size
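Cell growth measured by CellTiter-Glo luminescence after a minimum 48 h, 37 C compound exposure with 20 nM CPT in Tdp1-knockout DT40 cells stably expressing hTDP1, seeded 400/well; qHTS titration format.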
TGFb inhibitor = inhibitors of TGF-b signaling; HepG2 CAGA-GFP TGF-b/SMAD3 reporter, GFP fluorescence, 18 h; TGF-beta stimulated, 500 pg/mL final; Potency, µM (highest dose often 46.1 µM), for inactives: top-dose activity, negative = inhibition, actives largely listed as inhibitors; actives 1.2% (n = 410,000); AID 588855; note: potency is the fitted concentration of half-maximal effect; % is set by controls: 0 for no effect and ±100 for the full control effect; nearly all actives have a fitted effect of over 65% in size
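Per well, imaged GFP fluorescence of HEPG2 CAGA-GFP cells gives the signal; cells get compound, then TGF-beta (500 pg/mL final), 18 h at 37 degrees C; %Activity versus -TGF-beta and +DMSO controls.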
IL-1B inflam inh = blocks inflammasome-driven IL-1 beta release. actives 4.7% (n = 360,000). THP-1 LPS/ATP IL-1B secretion, AlphaLISA, 16 h; active compounds read low. activity change, % at 57.5 µM; in the data active = activity change below about -50%; inconclusive = mostly about -30% to -49%; note: % is set by controls: 0 for no effect and ±100 for the full control effect
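THP-1 cells pretreated 1 hr with compounds (up to 57.5 uM final), then stimulated with LPS (250 ng/mL final) plus ATP (1.25 mM final); secreted IL-1B measured by AlphaLISA after 16 hr, decreased signal indicating inhibition.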
DT40 TDP1 no CPT = qHTS for Inhibitors of human tyrosyl-DNA phosphodiesterase 1 (TDP1): qHTS in cells in absence of CPT | actives 15% (n = 420,000) | DT40 Tdp1-/- hTDP1 cells, no CPT, ATP luminescence, 48 h | AID 686978, 2013 | Potency, µM (titrated, usually from 46.2 µM), for the others: at the highest dose activity change, negative = growth inhibition, most hits filed as inhibitors; note: potency is the fitted concentration of half-maximal effect; % is set by controls: 0 for no effect and ±100 for the full control effect; nearly all actives have a fitted effect of over 55% in size
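A cellular qHTS used chicken DT40 cells lacking endogenous Tdp1 but carrying stably transfected human TDP1. Compounds were applied without camptothecin, and cell growth kinetics were judged by ATP-dependent luminescence after ≥48 hr.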
Active calls of the source: *; u = inconclusive; x = no result shown; [ ] = remark or other dose. Unless noted, calls come from the whole dose curve; as a rule, active = well fitted curve in the direction sought with a large enough effect; inconclusive = small, poorly fitted or top-dose-only effect, or another doubt; inactive = no such curve, though single readings can be large; an effect the other way counts as inactive or inconclusive.

SMILES | TDP1 block | HepG2 tox | DT40 TDP1 CPT | TGFb inhibitor | IL-1B inflam inh | DT40 TDP1 no CPT
CCOc1ccc(CN(C)C(=O)CNC(=O)c2ccc3ccccc3c2)cc1OC | 9.2% | -38.6% | -10.2% | -16.0% | u | u
Cc1cc(C)c2c(-n3cccc3)c(C(=O)NCCCN3CCCCC3C)sc2n1 (configuration not stated) | 8.6% | -28.4% | u | 0.0% | x | -89.2%
COc1ccccc1NC(=O)CSc1nnc(NC(=O)NC2CCCCC2)s1 | 0.0% | -17.3% | u | 17.8µM* | x | u
O=C(NCc1ccco1)C1Cc2c(-c3cccc(F)c3)ccnc2O1 (configuration not stated) | x | -21.3% | 0.82µM* | -18.0% | 16.8 | 1.3µM*
CCNC(=S)NCc1ccc(OC)c(OC)c1 | 0.0% | 7.4% | 16.9% | 8.6% | 11.2 | 6.7%
COc1ccc(C(=O)Nc2cccc3c2CCCC3)cc1 | x | -37.0% | 10.3µM* | -10.3% | 3.8 | 5.8µM*
C=C(C)COc1ccc(-c2nc(N)ncc2Oc2ccc(OC)cc2)c(O)c1 | 5.1% | 11.2µM* | u | u | 0.0 | 29.1µM*
O=c1oc2cc(O)ccc2cc1-c1ccc2c(c1)OCCO2 | -8.1% | x | 12.9%[9.04 µM] | x | x | -1.9%[9.04 µM]
CCOc1ccc(NC(=O)CSc2nc3ccccc3nc2N2CC(C)OC(C)C2)cc1 (configuration not stated) | x | -1.4% | 23.1µM* | 0.2% | -5.7 | 10.3µM*
Cc1ccccc1-c1nn2c(=O)cc(CN3CCN(C(=O)/C=C/c4ccccc4)CC3)nc2s1 | 5.4% | -20.3% | 16.4µM* | u | x | u
CN1CCN(C(=O)Cn2ncc3c4ccccc4n(Cc4ccc(F)cc4)c3c2=O)CC1 | 5.1% | -33.4% | 14.6µM* | -19.7% | x | 7.31µM*
O=C(CCn1nc(-c2ccc(Cl)cc2)ccc1=O)N1CCN(c2ccc(F)cc2)CC1 | x | -38.0% | u | u | u | 20.6µM*
CCOc1ccc(S(=O)(=O)Nc2ccc3oc(C)c(C(=O)OC(C)C)c3c2)cc1 | 2.8% | -81.3% | x | u | x | x
Cc1cc(C)nc(NS(=O)(=O)c2ccc(NC(=O)C3COc4ccccc4O3)cc2)n1 (configuration not stated) | -3.7% | -2.7% | -4.1% | -10.5% | -12.7 | 15.3%
C=Cc1cccc(NC(=O)c2ccc(NC(=O)c3ccco3)cc2)c1 | 2.1%[56.1 µM] | 3.1% | 14.6µM* | -4.7% | -9.5 | 6.51µM*
O=C(OCc1ccccc1)c1cccnc1 | x | x | u | x | x | 9.44µM*
Cc1nc(SCc2nc3ccc(C(F)(F)F)cc3[nH]2)c2oc3ccccc3c2n1 | 0.7% | -54.7% | x | u | x | x
COc1cccc(NC(=O)CN(C)C(=O)c2cc(S(=O)(=O)Nc3ccccc3OC)ccc2C)c1 | x | -3.9% | -20.4% | 2.5% | -14.2 | -9.4%
CC(C)[C@H]1CN=C2N(CCNC(=O)CCC3CCCCC3)[C@H](Cc3ccc(O)cc3)CN21 | 3.8% | -18.5% | 13µM* | 4.3% | -14.5 | 8.2µM*
Cc1ccc(Nc2c(-c3ccc(C)o3)nc3cccc(C)n23)cc1 | 8.7% | -89.5% | 11.2µM* | u | x | 11.2µM*
O=C(Nc1ccc(F)cc1F)c1ccc(-n2cccn2)nc1 | 6.3% | 7.3% | u | -1.5% | 15.6 | u
CN(c1ncnc2c1c(-c1ccccc1)cn2-c1cccc(Cl)c1)C1CCCCC1 | 5.2% | -2.8% | -16.2% | -1.3% | x | -28.9%
CN(CC(=O)NCc1ccco1)CC(=O)Nc1c(Cl)cccc1Cl | 0.6% | -31.5% | -4.8% | -8.3% | -2.2 | 1.9%
COc1ccc(C(=O)CC(=O)C(=O)Nc2ccc(C)cc2Cl)cc1 | x | -28.5% | u | 5.9% | 10.7 | 16.4µM*
CC(C)Cn1cnc2c(SCCc3ccccc3)nc(N)nc21 | x | 0.7% | u | 4.4% | -8.6 | u
